Compound activity from PubChem.
An excerpt weighted towards active compounds, which were near 14% of everything screened.
LmPK inhibitor – LmPK (Leishmania mexicana) enzyme inhibition | Potency, µM (top dose mostly 57.5 µM), for inactives: at the top dose activity change, negative = inhibition, usual class: inhibitors | Q27686 | purified LmPK, Kinase-Glo ATP luminescence, 1 h | hit rate 0.37% among 290,000 | AID 1721; note: potency is the fitted concentration of half-maximal effect; % is set by controls: 0 for no effect and ±100 for the full control effect
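0.1 nM LmPK, 0.5 mM PEP, 0.1 mM ADP; 50 mM imidazole pH 7.2, 7 mM MgCl2, 50 mM KCl; 1 h RT. Kinase-Glo luminescence readout, normalized to no-enzyme (full inhibition) and uninhibited wells.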
NS1 inh – inhibitors of influenza NS1 protein function; Potency, µM (highest dose often 46.1 µM), for the others: top-dose activity, positive = more growth; hit rate 0.4% among 270,000; calls by dose curve; note: potency is the fitted concentration of half-maximal effect; actives are rising curves; nearly all actives have a fitted effect of over 50% in size
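Read-out: OD600 growth recovery of NS1-expressing budding yeast. Cells grown overnight at 30C in -URA glucose medium, washed, resuspended and diluted 1:100 in 2% galactose assay medium, pH 6.0. Same strain lacking NS1 served as positive control.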
Giardia FBPA inh – blocks Giardia fructose-bisphosphate aldolase activity; A8B2U2; purified Giardia FBPA; Potency, µM (highest dose often 59.6 µM), inactives show at the top dose activity, negative = inhibition, hits mostly inhibitors; hit rate 0.71% among 290,000; note: potency is the fitted concentration of half-maximal effect; % is set by controls: 0 for no effect and ±100 for the full control effect; nearly all actives have a fitted effect of over 55% in size
Target sequence (A8B2U2 whole entry, looked up): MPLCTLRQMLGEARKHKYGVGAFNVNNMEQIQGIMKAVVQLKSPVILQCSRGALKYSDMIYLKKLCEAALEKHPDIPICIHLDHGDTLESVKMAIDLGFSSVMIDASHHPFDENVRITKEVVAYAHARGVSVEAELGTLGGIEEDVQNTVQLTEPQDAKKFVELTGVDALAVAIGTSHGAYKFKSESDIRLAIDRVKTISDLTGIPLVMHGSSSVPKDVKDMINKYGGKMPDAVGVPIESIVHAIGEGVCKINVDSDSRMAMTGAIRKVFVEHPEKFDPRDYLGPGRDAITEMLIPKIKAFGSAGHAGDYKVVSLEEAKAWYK
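40 nM FBPA preincubated 10 min at RT with compound (up to 57.5 uM final), then substrate plus GAPDH/TPI/NAD/arsenate coupling and diaphorase/resazurin added. Fluorescence read after 20 min at RT, 525/598 nm.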
Cycloheximide cs – counter-screen hit for Shiga toxin inhibitors, cycloheximide | cell reporter, cycloheximide protein synthesis inhibition counterscreen | max response, % | hit rate 12% among 300,000; in the data active = max response mostly above about 13%, no sharp cut-off; inactive = mostly below about 14%; note: read at 38.3 µM for the half of the compounds with a filed dose; 0% is about no effect
Shiga toxin inh – blocks Shiga toxin action in Vero cells | inhibition, % at 38.7 µM | AID 2315 | Vero cells, Shiga toxin protein synthesis inhibition reporter | hit rate 9.2% among 290,000; in the data active = inhibition mostly above about 28%, no sharp cut-off; inactive = mostly below about 43%; note: 0% is about no effect
* hit, by the source's call; i = inactive; ? = inconclusive; . = no result shown; + = active, no number; [ ] = another dose, or the depositor's remark. Unless noted, calls come from the whole dose curve; as a rule, active = well fitted curve in the direction sought with a large enough effect; inconclusive = small, poorly fitted or top-dose-only effect, or another doubt; inactive = no such curve, though single readings can be large; an effect the other way counts as inactive or inconclusive.

SMILES | LmPK inhibitor | NS1 inh | Giardia FBPA inh | Cycloheximide cs | Shiga toxin inh
Cc1ccc(S(=O)(=O)Nc2c(C(=O)O)[nH]c3ccccc23)c(C)c1 | -2% | 12% | 21% | -1 | 10
O=C1C(=O)c2ccc(-c3ccccc3)cc2-c2ccccc21 | 9% | -40% | 0.28µM* | -1 | 11
CO/N=C/CC(=O)c1ccc(-c2ccccc2)cc1 | -5% | -31% | 0% | 18* | 70
Cc1ccc(C(=O)C(C)Sc2nnc(N)s2)cc1 (stereo unspecified) | 2% | . | 1% | 15* | 25
O=C(Nc1cccnc1)c1ccc(NC(=O)c2ccco2)cc1 | -4% | -5% | -5% | 19* | 61
CC1CCCC(C)N1CC(O)COCc1ccccc1F (stereo unspecified) | -1% | 0% | -28% | -8 | -4
C#CCOCCOCCOCCNc1nc(N2CCN(C(=O)[C@H]([C@@H](C)CC)n3cc([C@@H](N)Cc4ccc(O)cc4)nn3)CC2)nc(N2CCN(C(=O)[C@H](CCCCN)n3cc([C@@H](N)CC(C)C)nn3)CC2)n1 | -3% | 2% | -6% | 35* | -13
CC1CCCCN1C(=O)CSc1nnc(-c2ccc(Cl)s2)o1 (stereo unspecified) | 0% | -51% | -2% | 28* | 88*
NC(=O)c1cc(C(=O)Cc2ccc(Cl)cc2)c[nH]1 | 0% | 3% | 4% | 23* | 40*
Cc1ccc(-c2noc(CN(C(=O)CCCCCN3C(=O)c4ccccc4C3=O)C(C)C)n2)cc1 | 10% | 5% | 0% | -1 | 41
O=C(Nc1nc2ccsc2c(=O)s1)c1ccco1 | -26% | -102% | 0% | 27* | 97*
C/C(CC(=O)Nc1cc(Cl)ccc1Cl)=N\NC(=O)c1ccccc1Br | 17% | . | -16% | 9 | 12
COCCNc1oc(-c2ccccc2Cl)nc1C#N | 7% | -13% | 2% | 20 | 46
COc1ccc(C(=O)Nc2cccc(C)c2)cc1 | 14µM* | -23% | -19% | 28* | 61*
O=C(N/N=C/c1ccc(COc2ccc(Br)cc2)o1)c1ccc2c(c1)OCO2 | -1% | 0% | 10% | 15* | 26
Cc1ccc2nc(-c3ccc(NC(=O)CSc4ccccc4)cc3)[nH]c2c1 | 0% | 22% | 3% | 33* | +
C/C(=C\c1ccc(N)cc1)c1nc2ccccc2[nH]1 | 6% | -1% | 0% | 49* | 61*
CCOCC(=O)Nc1cc(C(=O)Nc2cccc(C)c2C)ccc1Cl | 1% | 28% | 5% | 13 | -16
COc1ccc(NC(=S)NNC(=O)C(C)n2nc(C)c([N+](=O)[O-])c2C)cc1 (stereo unspecified) | 3% | 4% | 6% | -1 | 21
CCN(CC(=O)NC1CCCC1)S(=O)(=O)c1ccc(F)cc1 | -5% | 6% | 11% | 5 | 1
Cn1c(=O)c(-c2cccs2)nc2cnc(N3CCOCC3)nc21 | . | . | 6% | . | .
COc1ccc(NC(=O)c2ccc(Br)o2)cc1 | ? | 13% | -28%[89.2 µM] | 36* | 96*
O=C(Nc1ccccc1)C1=C[C@H](C2CC2)C[C@H](OCCCCO)O1 | 2% | -1% | -12% | 28* | 104*
Clc1ccc(-c2cn3cc(Cl)ccc3n2)cc1 | -13% | -3% | -21% | 42* | 74*
Cc1cc(C)cc(NC(=O)c2ccc([N+](=O)[O-])o2)c1 | 0% | . | -26% | 34* | 35*
SMILES | LmPK inhibitor | NS1 inh | Giardia FBPA inh | Cycloheximide cs | Shiga toxin inh
CC(=O)C1=C(O)C(=O)N(c2ccccn2)C1c1cccc(F)c1 (stereo unspecified) | 6% | 3% | -12% | 12 | 17
COc1ccc(NC(=O)Nc2ccc(C)cc2OC(F)F)cc1OC | 3% | -4% | -1% | 1 | 21
COc1ccc(C)cc1N(CC(=O)N1CCCCCC1)S(=O)(=O)c1ccc(C)cc1 | -10% | 4% | . | 7 | -30
Nc1ccc2oc(-c3cccc(Br)c3)nc2c1 | -1% | 10% | -6% | 43* | 108
O=C(Nc1ccc(NC(=O)c2ccccc2F)cn1)c1ccco1 | -20% | -55% | 2% | 18* | 36
COc1ccc2c(c1)[nH]c1c(=O)n(CC3CCCO3)cnc12 (stereo unspecified) | -2% | -9% | -8% | 28* | 23
COc1ccc(C(=O)Nc2ccccc2C(=O)NCCN2CCOCC2)cc1OC | -5% | 1% | 0% | -3 | -9
CN(C)S(=O)(=O)c1cccc(NC(=S)Nc2cccc3cnccc23)c1 | 3% | -7% | 2.5µM* | 8 | 17
Cc1ccc(C)c(NC(=S)N2CCC(NC(=O)c3cccc(F)c3)CC2)c1 | -5% | 3% | -8% | -4 | 7
COc1ccc(-c2nnc3n2N=C(c2c(OC)cccc2OC)CS3)cc1OC | . | . | 2% | -7 | -9
